The values that follow come from PubChem BioAssay (NCI).

The panel holds about 79,000 compounds, 15% with a hit somewhere; the sample as a whole holds those more often. A number with no mark means an inactive call. Activity calls are given as the source filed them. No stated cut-off is given here; in the data, active means growth inhibition above about 70%; inactive means the rest.

This assay is described as follows: NCI Yeast Anticancer Drug Screen. Data for the CLN2oe strain (AID 163).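 Further: 0% = growth of vehicle-only control cultures.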 To be noted: S. cerevisiae CLN2oe strain, at 33.0 µM, hits give high values. An outline of the steps:
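Yeast cells carrying a defined cell-cycle control alteration were exposed to test compounds. Growth inhibition was scored against vehicle-treated control cultures.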
For `O=[N+]([O-])c1cc[n+]([O-])cc1`, the growth inhibition is 5%. On to `CC1(C)CC(=O)C(/C=N/c2nc(-c3ccccc3)cs2)=C(O)C1`, for which the growth inhibition is 25%. In the case of `Nc1nc(N)c2nc(CNc3ccc(C(=O)NC(CCC(=O)O)C(=O)O)cc3F)cnc2n1` (stereo not drawn), the growth inhibition was 17%. On to `COC(=O)CC1(O)C(/C=C/c2ccccc2)C(C(=O)OC)C(=O)C(C(=O)OC)C1C(=O)OC` (stereo not drawn), for which the growth inhibition was -7%.

In the case of `CC(C)(C)c1ccc(NS(=O)(=O)c2ccc(N)cc2)cc1`, the growth inhibition is 4%. For `CCN(CC)CCNc1ccc([N+](=O)[O-])c2nc3ccccc3c(N)c12`, the growth inhibition is -6%. Regarding `CCCCN(CCCC)C(=O)/C=C/c1ccccc1`, the growth inhibition is -9%. Regarding `O=c1[nH]c(-c2ccccc2)nc2c1sc1nc3ccccc3n12`, the growth inhibition is -23%. Turning to `O=[N+]([O-])c1ccc2c(c1)/C(=N/N=C1c3ccccc3Cc3ccccc31)c1cc([N+](=O)[O-])cc([N+](=O)[O-])c1-2`, the growth inhibition was 99% (active).

With `CC(C)C(C)/C=C\C(C)C1CCC2C3=CC=C4CC(O)CCC4(C)C3CCC21C` (stereo not drawn), the growth inhibition was -4%. Take `O=C1Nc2ccc(Br)cc2C1=Nc1ccc2c(c1)OCO2`: the growth inhibition is 17%. For `CCCCOCn1c(=O)[nH]c(=O)c2cc(Br)ccc21`, the growth inhibition is -21%. As for `Cc1ccc(S/C(=C\C(=O)O)c2ccccc2)cc1`, the growth inhibition is 16%. Consider `O=[N+]([O-])/C=C/c1cc(Cl)c(/C=C/[N+](=O)[O-])cc1Cl`, for which the growth inhibition was 69%.

`Cc1cc(S(=O)(=O)Nc2nnc3cnc4ccccc4n23)c(S)cc1Cl`: the growth inhibition was 24%.

As to `O=C(/C=C/c1cc(Cl)cc(Cl)c1O)c1cccc(O)c1`, the growth inhibition was 98% (active). As for `NC1CCCCC1N.Nc1c(N=Nc2ccc(-c3ccc(N=Nc4cc(S(=O)(=O)[O-])c5ccccc5c4N)cc3)cc2)cc(S(=O)(=O)[O-])c2ccccc12.[OH3+].[OH3+].[Pt+4]`, the figure is 89% (active). Regarding `COC(=O)CCC(NC(=S)N/N=C(\C)c1ccccn1)C(=O)OC` (stereo not drawn), the growth inhibition was 62%. Regarding `NC(=O)C(=O)NNc1ccccc1`, the growth inhibition was 67%. Then `COc1cc(C2SCC(=O)N2c2ccc(-c3ccc(-n4c(-c5ccccc5)nc5ccccc5c4=O)cc3)cc2)ccc1O` (stereo not drawn), with -14%. Take `COc1ccc(/C=C/c2sc3ccccc3[n+]2CCCCI)cc1OC`: the growth inhibition was -10%. On to `Cc1c(C(C)C)cc(OCCO)cc1C(C)C`, for which the growth inhibition was 0%. On to `Cc1cc(NCCCCCCCCNc2cc(C)nc3cc(N)ccc23)c2ccc(N)cc2n1`, for which the growth inhibition is 97% (active).

With `C=C(Cl)COC(=O)Nc1cccc(Cl)c1`, the growth inhibition is 3%. Then `CC(=O)OC1CC2C(C)(C)C(=O)C=C[C@]2(C)C2CCC3(C)C(=CCC3[C@H](CO)C[C@H](O)C(=O)C(C)(C)O)[C@]12C` (stereo partly drawn), with 0%. `COc1ccc(/C=C/C(=O)c2ccccc2)cc1OC`: the growth inhibition was 37%.

`COc1c(O)c(C=O)c(Br)c(C=O)c1O`: the growth inhibition was 40%. Then `O=[N+]([O-])c1cc(Cl)cnc1Br`, with 4%; and `Cc1ccc2c(c1)C1(SC(C)C(=O)N1c1ccc(Cl)cc1)C(=O)N2` (stereo not drawn), with 91% (active); and `COc1cc(CSc2ccc(O)cc2)cc(O)c1O`, with 12%. Take `Cc1ccc2c3ccc4c(c3n(C)c2c1)C(=O)C=CC4=O`: the growth inhibition is 9%. Consider `O=C(Nc1ccc(Cl)cc1)Nc1nnc2nc(C(C(=O)c3cccc([N+](=O)[O-])c3Cl)c3nc4nnc(NC(=O)Nc5ccc(Cl)cc5)n4[nH]c3=O)c(=O)[nH]n12`, for which the growth inhibition is -12%. In the case of `O=C(O)C1CC(c2ccccc2)=NN1c1ccccc1` (stereo not drawn), the growth inhibition was 29%. For `CCCCc1ccc(-n2c(C)c(COC(=O)NC)c(COC(=O)NC)c2C)cc1`, the growth inhibition was 97% (active). With `CCC(=O)c1cc(C(=O)C(=S)SC)cc(C(=O)C(=S)SC)c1`, the growth inhibition was 98% (active).

In the case of `CCn1c(O)c(C=Nc2ccccc2)s/c1=N/Nc1nc(-c2ccccc2)cs1`, the growth inhibition was -9%.

Regarding `Cc1ccccc1N=C(NO)c1ccccc1`, the growth inhibition is 20%. As for `Cc1nc2ccccc2nc1NNc1ccccc1`, the growth inhibition was 18%.
